Source: the supplement of paper PMC10849652
Of roughly 7,900 targets only a part is listed; those with a hit were picked by preference. About 0.6% of all pairs of compound and target were hits.

Tests used:
Experiment in all cases: log2 fold change, soluble protein after heating vs DMSO (PISA); higher = thermal stabilisation; K562 cells, 10 uM, 30 min; active = over 0.2 and 3.5 SD of the protein, either way, in both replicates (recomputed)
erlotinib = compound: C#Cc1cccc(Nc2ncnc3cc(OCCOC)c(OCCOC)cc23)c1 [erlotinib]
Method in brief: (§1)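 K562 cells at 2×10^6 cells/mL were given 10 μM compound for 30 min. Aliquots then went through 3 min of heating across 48°C-58°C, were pooled, and were extracted in PBS with 0.5% NP-40 at 4°C, and the supernatant after 21,000xg for 90 min was quantified by TMTpro 16plex LC-MS/MS with channel sums equalised. Thermal stability relative to control samples, from duplicates, is given as log2 fold change.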

[1] = compound: C/C(=N\NC(=O)C1=CC(=CC=C1)S(=O)(=O)N2CCOCC2)/C3=C(C=CC(=C3)Cl)O
Method in brief: as §1

[2] = compound: C1=CC(=C(C=C1Cl)C2=NC3=NC=CN=C3C(=N2)NC4=CC=NC=C4)F
Method in brief: as §1

[3] = compound: C1=CC(=CC=C1C2=NC3=C(N2)C=C(C=C3)C(=O)N)OC4=CC=C(C=C4)Cl
Method in brief: as §1

[4] = compound: C1=CC2=C(C=CC(=C2)/C=C\3/C(=O)NC(=NCC4=CC=CS4)S3)N=C1
Method in brief: as §1

[5] = compound: C1=CC2=NC=CN=C2C=C1/C=C/3\C(=O)NC(=O)S3
Method in brief: as §1

[6] = compound: C1=CC=C(C=C1)C2=NC(=C(N2)C3=CC=NC=C3)C4=CC(=C(C=C4)Cl)O
Method in brief: as §1

[7] = compound: C1=CC=C2C(=C1)C3=NNC4=CC=CC(=C43)C2=O
Method in brief: as §1

[8] = compound: C1CCN(C1)C(=O)NC2=CC=CC(=C2)NC3=NC=C(C(=N3)NCCC4=CN=CN4)Br
Method in brief: as §1

[9] = compound: C1CN(CCC1(CC2=CC=C(C=C2)Cl)N)C3=NC=NC4=C3C=CN4
Method in brief: as §1

Measured: log2 fold change

MT-ATP6 (UniProt P00846)
inactive: erlotinib 0.207 | [1] 0.146 | [2] -0.042 | [3] -0.07 | [4] -0.078 | [5] -0.391 | [6] -0.048 | [7] -0.017 | [8] -0.073 | [9] -0.042

MRPL50 (UniProt Q8N5N7)
inactive: erlotinib -0.107 | [1] -0.033 | [2] 0.048 | [3] 0.004 | [4] -0.008 | [5] 0.066 | [6] 0.312 | [7] 0.072 | [8] -0.084 | [9] -0.073

NMD3 (UniProt Q96D46)
active: [9] -0.281
inactive: erlotinib 0.025 | [1] 0.011 | [2] 0.052 | [3] 0.023 | [4] 0.009 | [5] -0.02 | [6] 0.05 | [7] 0.013 | [8] 0.064

OSBP (UniProt P22059)
inactive: erlotinib -0.059 | [1] 0.111 | [2] 0.063 | [3] 0.109 | [4] -0.009 | [5] 0.019 | [6] -0.027 | [7] -0.042 | [8] -0.001 | [9] 0.013

NUMB (UniProt P49757)
inactive: erlotinib 0.016 | [1] -0.012 | [2] -0.048 | [3] 0.018 | [4] -0.001 | [5] 0.044 | [6] -0.004 | [7] -0.009 | [8] -0.087 | [9] 0.021

NDUFA6 (UniProt P56556)
Sequence of UniProt P56556 (P56556 whole entry, looked up): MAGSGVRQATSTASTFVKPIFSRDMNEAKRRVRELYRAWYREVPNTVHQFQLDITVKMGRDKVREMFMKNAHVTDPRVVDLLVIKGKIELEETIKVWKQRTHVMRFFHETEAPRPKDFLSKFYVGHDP
inactive: erlotinib 0.014 | [1] 0.133 | [2] 0.11 | [3] -0.015 | [4] -0.045 | [5] 0.002 | [6] 0.104 | [7] 0.042 | [8] -0.031 | [9] -0.008

NUP160 (UniProt Q12769)
Sequence of UniProt Q12769 (Q12769 whole entry, looked up): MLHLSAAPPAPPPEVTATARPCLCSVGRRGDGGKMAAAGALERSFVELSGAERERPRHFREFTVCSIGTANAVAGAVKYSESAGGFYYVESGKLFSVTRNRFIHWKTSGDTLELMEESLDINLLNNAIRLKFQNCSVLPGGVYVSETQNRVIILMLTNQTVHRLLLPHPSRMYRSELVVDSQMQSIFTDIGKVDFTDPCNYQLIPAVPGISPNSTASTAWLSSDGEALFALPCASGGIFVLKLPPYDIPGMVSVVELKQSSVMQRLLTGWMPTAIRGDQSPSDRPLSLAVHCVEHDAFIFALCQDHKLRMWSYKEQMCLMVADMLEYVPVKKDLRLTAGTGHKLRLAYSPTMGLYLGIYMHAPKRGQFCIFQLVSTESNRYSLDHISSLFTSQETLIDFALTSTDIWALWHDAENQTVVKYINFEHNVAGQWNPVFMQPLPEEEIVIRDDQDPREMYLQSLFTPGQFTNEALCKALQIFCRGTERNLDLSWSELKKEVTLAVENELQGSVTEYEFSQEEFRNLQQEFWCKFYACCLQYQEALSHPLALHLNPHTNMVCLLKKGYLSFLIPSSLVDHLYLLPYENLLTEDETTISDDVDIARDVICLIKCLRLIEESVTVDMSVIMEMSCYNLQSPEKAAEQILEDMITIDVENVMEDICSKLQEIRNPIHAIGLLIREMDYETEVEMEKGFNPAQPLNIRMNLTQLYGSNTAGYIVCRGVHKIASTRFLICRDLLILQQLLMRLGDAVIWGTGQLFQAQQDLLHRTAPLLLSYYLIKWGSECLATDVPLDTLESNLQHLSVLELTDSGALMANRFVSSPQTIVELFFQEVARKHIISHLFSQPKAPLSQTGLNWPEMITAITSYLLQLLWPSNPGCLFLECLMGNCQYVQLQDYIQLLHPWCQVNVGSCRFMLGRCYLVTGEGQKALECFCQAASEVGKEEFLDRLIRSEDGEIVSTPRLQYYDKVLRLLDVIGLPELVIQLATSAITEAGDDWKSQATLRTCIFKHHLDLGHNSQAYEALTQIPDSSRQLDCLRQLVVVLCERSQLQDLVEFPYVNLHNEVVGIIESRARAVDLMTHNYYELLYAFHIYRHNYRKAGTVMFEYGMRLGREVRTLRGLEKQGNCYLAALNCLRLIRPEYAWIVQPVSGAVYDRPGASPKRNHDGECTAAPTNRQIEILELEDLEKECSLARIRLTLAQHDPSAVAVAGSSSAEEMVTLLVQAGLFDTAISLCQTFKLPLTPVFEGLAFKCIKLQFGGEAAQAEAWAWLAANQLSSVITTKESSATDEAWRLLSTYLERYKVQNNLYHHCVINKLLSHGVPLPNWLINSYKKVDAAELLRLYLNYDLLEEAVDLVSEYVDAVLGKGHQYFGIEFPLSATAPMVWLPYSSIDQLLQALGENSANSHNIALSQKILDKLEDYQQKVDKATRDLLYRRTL
inactive: erlotinib 0.001 | [1] 0.022 | [2] 0.01 | [3] -0.024 | [4] -0.006 | [5] 0.045 | [6] -0.017 | [7] -0.091 | [8] -0.085 | [9] -0.025

NDUFA9 (UniProt Q16795)
inactive: erlotinib -0.031 | [1] 0.035 | [2] 0.059 | [3] 0.03 | [4] 0.031 | [5] -0.016 | [6] 0.025 | [7] 0.047 | [8] 0.005 | [9] 0.024

NAT14 (UniProt Q8WUY8)
inactive: erlotinib -0.016 | [1] 0.079 | [2] -0.002 | [3] 0.014 | [4] 0.057 | [5] 0.046 | [6] 0.135 | [7] 0.033 | [8] 0.002 | [9] -0.084

NRDC isoform 2 (UniProt O43847)
Sequence of UniProt O43847 (O43847 whole entry, looked up): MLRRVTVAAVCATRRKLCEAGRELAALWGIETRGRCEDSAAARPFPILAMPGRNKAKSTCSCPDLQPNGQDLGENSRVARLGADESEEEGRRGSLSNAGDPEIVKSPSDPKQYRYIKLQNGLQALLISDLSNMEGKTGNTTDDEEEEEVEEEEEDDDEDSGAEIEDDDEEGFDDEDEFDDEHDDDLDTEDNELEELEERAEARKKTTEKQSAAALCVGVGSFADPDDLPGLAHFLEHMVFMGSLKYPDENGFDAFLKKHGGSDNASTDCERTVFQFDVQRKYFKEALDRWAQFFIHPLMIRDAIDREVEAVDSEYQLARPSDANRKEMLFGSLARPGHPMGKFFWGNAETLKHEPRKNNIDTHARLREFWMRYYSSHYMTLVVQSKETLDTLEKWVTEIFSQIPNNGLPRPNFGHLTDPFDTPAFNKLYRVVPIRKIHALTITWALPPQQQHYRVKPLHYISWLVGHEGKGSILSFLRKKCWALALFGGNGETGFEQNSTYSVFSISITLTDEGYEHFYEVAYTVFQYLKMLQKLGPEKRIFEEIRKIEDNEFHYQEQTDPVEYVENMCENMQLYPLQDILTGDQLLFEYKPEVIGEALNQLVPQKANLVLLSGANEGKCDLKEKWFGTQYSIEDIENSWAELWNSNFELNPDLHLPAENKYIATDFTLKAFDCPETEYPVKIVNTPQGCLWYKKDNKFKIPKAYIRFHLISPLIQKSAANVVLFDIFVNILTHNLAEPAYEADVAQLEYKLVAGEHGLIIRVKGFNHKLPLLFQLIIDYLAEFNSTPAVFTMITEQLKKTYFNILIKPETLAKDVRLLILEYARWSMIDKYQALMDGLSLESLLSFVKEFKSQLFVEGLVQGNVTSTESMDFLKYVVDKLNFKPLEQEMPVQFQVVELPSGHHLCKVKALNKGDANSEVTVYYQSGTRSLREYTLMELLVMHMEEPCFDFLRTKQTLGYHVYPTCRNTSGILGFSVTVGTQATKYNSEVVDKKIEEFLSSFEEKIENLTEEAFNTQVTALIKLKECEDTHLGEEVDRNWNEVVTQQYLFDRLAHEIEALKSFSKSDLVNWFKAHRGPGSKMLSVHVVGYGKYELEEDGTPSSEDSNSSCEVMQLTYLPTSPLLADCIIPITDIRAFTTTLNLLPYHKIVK
inactive: erlotinib -0.016 | [1] 0.081 | [2] 0.012 | [3] -0.024 | [4] 0.021 | [5] 0.024 | [6] 0.027 | [7] 0.057 | [8] -0.046 | [9] 0.049

NAA11 (UniProt Q9BSU3)
Sequence of UniProt Q9BSU3 (Q9BSU3 whole entry, looked up): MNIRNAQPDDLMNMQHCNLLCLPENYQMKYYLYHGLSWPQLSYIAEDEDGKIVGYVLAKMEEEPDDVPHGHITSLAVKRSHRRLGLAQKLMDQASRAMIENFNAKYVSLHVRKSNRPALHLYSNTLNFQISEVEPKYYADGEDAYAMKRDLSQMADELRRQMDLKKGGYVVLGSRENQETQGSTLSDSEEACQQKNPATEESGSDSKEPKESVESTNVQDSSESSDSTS
inactive: erlotinib -0.023 | [1] -0.012 | [2] -0.033 | [3] 0.06 | [4] 0.158 | [5] -0.207 | [6] -0.023 | [7] -0.032 | [8] -0.108 | [9] 0.167

NRGN (UniProt Q92686)
Sequence of UniProt Q92686 (Q92686 whole entry, looked up): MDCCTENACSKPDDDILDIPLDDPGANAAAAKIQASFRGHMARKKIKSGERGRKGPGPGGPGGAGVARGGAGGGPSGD
inactive: erlotinib 0.066 | [1] 0.086 | [2] 0.054 | [3] -0.074 | [4] -0.264 | [5] -0.027 | [6] 0.139 | [7] 0.105

MSL1 (UniProt Q68DK7)
inactive: erlotinib 0.185 | [2] 0.106 | [3] -0.193 | [4] 0.069 | [5] -0.033 | [6] 0.066 | [7] -0.026
active: [1] -0.603

NELFA (UniProt Q9H3P2)
inactive: erlotinib 0.21 | [1] 0.231 | [2] 0.059 | [3] -0.061 | [4] 0.073 | [5] 0.111 | [6] 0.048 | [7] 0 | [8] -0.323 | [9] -0.028

MT-ND4 (UniProt P03905)
inactive: erlotinib 0.152 | [1] -0.077 | [2] 0.053 | [3] -0.028 | [4] -0.026 | [5] 0.044 | [6] -0.009 | [7] 0.078 | [8] -0.007 | [9] -0.036

NDUFB7 (UniProt P17568)
inactive: erlotinib -0.027 | [1] 0.015 | [2] 0.038 | [3] 0.04 | [4] -0.011 | [5] 0.061 | [6] 0.031 | [7] -0.007 | [8] 0.037 | [9] 0.041

NSMCE2 (UniProt Q96MF7)
inactive: erlotinib -0.076 | [1] 0.012 | [2] -0.078 | [3] 0.009 | [4] 0.023 | [5] -0.096 | [6] 0.04 | [7] -0.058 | [8] -0.001 | [9] 0.008

NECTIN2 isoform 2 (UniProt Q92692)
Sequence of UniProt Q92692 (Q92692 whole entry, looked up): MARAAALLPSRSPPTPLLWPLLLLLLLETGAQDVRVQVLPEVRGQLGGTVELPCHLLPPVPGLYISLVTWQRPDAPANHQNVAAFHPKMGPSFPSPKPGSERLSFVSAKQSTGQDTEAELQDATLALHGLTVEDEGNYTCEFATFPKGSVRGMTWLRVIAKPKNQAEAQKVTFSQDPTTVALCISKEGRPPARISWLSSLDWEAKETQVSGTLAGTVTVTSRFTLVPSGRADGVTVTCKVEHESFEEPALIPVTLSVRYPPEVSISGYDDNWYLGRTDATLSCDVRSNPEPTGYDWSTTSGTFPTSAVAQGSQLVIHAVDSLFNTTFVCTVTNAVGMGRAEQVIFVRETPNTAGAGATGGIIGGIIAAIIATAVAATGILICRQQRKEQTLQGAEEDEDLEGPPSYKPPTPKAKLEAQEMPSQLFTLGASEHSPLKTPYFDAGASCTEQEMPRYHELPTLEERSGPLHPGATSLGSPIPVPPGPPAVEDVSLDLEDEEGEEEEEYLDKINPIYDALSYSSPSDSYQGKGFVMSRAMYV
inactive: erlotinib -0.151 | [1] 0.006 | [2] -0.386 | [3] 0.117 | [4] 0.168 | [5] -0.345 | [6] -0.029 | [7] -0.034

NCAPH (UniProt Q15003)
inactive: erlotinib 0.201 | [1] 0.09 | [2] 0.008 | [3] -0.059 | [4] 0.024 | [5] 0.022 | [6] -0.009 | [7] 0.02 | [8] -0.004 | [9] -0.096

NARS2 (UniProt Q96I59)
inactive: erlotinib 0.037 | [1] 0.065 | [2] 0.07 | [3] 0.008 | [4] -0.018 | [5] -0.004 | [6] 0.053 | [7] 0.017 | [8] -0.002 | [9] -0.083

OGFOD1 (UniProt Q8N543)
inactive: erlotinib 0.043 | [1] -0.18 | [2] 0.02 | [3] 0.007 | [4] 0.015 | [5] 0.11 | [6] -0.01 | [7] 0.014 | [8] 0.007 | [9] 0.03

MYO19 (UniProt Q96H55)
inactive: erlotinib 0.032 | [1] -0.047 | [2] -0.103 | [3] -0.114 | [4] 0.011 | [5] 0.093 | [6] 0.027 | [7] 0.07

NME7 (UniProt Q9Y5B8)
inactive: erlotinib 0.166 | [1] 0.058 | [2] -0.052 | [3] -0.247 | [4] 0.127 | [5] -0.023 | [6] 0.06 | [7] 0.006 | [8] -0.039 | [9] -0.248

NDUFS7 (UniProt O75251)
inactive: erlotinib 0.129 | [1] -0.011 | [2] 0.039 | [3] -0.011 | [4] 0.062 | [5] 0.038 | [6] -0.052 | [7] 0.035 | [8] 0.045 | [9] 0.011

NUMBL (UniProt Q9Y6R0)
Sequence of UniProt Q9Y6R0 (Q9Y6R0 whole entry, looked up): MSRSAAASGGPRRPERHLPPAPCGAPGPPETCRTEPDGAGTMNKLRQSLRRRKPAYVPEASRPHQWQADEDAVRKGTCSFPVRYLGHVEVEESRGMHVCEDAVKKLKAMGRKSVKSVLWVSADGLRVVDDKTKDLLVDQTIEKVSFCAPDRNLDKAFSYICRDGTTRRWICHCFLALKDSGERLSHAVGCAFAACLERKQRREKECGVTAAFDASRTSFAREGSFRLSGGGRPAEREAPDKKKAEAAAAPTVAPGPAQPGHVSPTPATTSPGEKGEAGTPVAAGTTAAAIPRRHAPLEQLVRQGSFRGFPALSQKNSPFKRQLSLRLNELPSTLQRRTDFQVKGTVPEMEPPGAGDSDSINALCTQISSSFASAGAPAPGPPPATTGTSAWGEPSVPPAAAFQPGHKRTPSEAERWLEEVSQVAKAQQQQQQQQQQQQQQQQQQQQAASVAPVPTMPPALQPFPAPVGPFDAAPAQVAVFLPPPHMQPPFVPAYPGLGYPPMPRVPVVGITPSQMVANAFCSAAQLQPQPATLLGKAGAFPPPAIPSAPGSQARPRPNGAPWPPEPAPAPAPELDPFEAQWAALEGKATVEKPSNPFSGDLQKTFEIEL
inactive: erlotinib -0.001 | [1] 0.021 | [2] -0.026 | [3] -0.095 | [4] 0.085 | [5] -0.047 | [6] 0.042 | [7] 0.056

NSMCE4A (UniProt Q9NXX6)
inactive: erlotinib -0.044 | [1] 0.028 | [2] -0.002 | [3] 0.072 | [4] 0.182 | [5] -0.138 | [6] -0.031 | [7] -0.192 | [8] 0.056 | [9] 0.117

MTMR14 (UniProt Q8NCE2)
inactive: erlotinib -0.019 | [1] 0.009 | [2] 0.047 | [3] 0.037 | [4] 0.002 | [5] 0.009 | [6] -0.038 | [7] -0.05 | [8] -0.05 | [9] 0.028

MRPS5 (UniProt P82675)
inactive: erlotinib -0.077 | [1] 0.038 | [2] 0.009 | [3] 0.193 | [4] 0.007 | [5] -0.008 | [6] 0.027 | [7] 0.158 | [8] -0.035 | [9] -0.085

NMT2 (UniProt O60551)
inactive: erlotinib 0.028 | [1] 0.031 | [2] 0.007 | [3] 0.004 | [4] 0.062 | [5] 0.032 | [6] -0.043 | [7] 0.021 | [8] 0.041
active: [9] -0.369

NMU (UniProt P48645)
inactive: erlotinib -0.003 | [1] 0.072 | [2] -0.02 | [3] 0.063 | [4] -0.123 | [5] 0.094 | [6] -0.129 | [7] -0.018 | [8] 0.025 | [9] 0.133

OXR1 (UniProt Q8N573)
Sequence of UniProt Q8N573 (Q8N573 whole entry, looked up): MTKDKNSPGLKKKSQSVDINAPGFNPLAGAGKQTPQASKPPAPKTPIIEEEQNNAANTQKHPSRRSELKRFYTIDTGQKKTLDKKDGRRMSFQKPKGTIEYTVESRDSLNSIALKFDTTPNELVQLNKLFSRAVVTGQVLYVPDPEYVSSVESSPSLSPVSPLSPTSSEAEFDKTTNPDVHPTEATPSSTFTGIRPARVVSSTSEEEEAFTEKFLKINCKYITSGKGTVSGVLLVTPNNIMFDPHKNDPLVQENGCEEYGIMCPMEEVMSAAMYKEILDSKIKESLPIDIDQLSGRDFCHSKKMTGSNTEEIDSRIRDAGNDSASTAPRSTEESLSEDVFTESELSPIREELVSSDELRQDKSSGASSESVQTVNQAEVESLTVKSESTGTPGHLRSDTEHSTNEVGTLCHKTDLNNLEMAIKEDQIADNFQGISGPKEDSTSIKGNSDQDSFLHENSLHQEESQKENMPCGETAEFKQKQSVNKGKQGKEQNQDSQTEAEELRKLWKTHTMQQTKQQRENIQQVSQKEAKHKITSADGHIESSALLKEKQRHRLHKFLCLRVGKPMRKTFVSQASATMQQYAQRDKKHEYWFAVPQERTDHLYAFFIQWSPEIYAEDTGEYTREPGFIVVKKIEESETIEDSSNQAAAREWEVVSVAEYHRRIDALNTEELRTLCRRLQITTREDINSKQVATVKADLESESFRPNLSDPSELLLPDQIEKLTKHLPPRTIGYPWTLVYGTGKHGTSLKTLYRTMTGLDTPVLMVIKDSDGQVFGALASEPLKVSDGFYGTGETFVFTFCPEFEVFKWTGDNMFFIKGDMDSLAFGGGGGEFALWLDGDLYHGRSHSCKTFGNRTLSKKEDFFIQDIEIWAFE
inactive: erlotinib 0.029 | [1] 0.067 | [2] 0.011 | [3] 0.002 | [4] 0.023 | [5] 0.007 | [6] -0.043 | [7] -0.062 | [8] -0.03 | [9] 0.056
